Data taken from PubChem BioAssay (NCI).
About 83,000 compounds went through this panel and 20% of them were active in at least one assay; those are over-represented in the sample as a whole.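 Results are percent growth after 48 hours of single-concentration exposure. 100 means growth as in untreated cells, lower positive values show inhibition; negative values down to -100 show cell death.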 Activity calls are given as the source filed them. The calls were made as follows: active = growth percent below 10; inactive = the rest.

Columns and labels:
Experiment in all cases: NCI-60 one-dose screen, 48 h (100 = growth as untreated, 0 = no growth, -100 = all killed)
Conditions in all cases: 10 µM unless noted
SK-MEL-2 melanoma = tested on: SK-MEL-2 melanoma
EKVX NSCLC = tested on: EKVX NSCLC
SN12C renal = tested on: SN12C renal
UO-31 renal = tested on: UO-31 renal
TK-10 renal = tested on: TK-10 renal
ACHN renal = tested on: ACHN renal
CAKI-1 renal = tested on: CAKI-1 renal
A498 renal = tested on: A498 renal
CCRF-CEM leukemia = tested on: CCRF-CEM leukemia
MOLT-4 leukemia = tested on: MOLT-4 leukemia

Measured: growth

NC(=O)c1ccc(-c2c3ccccc3cc3c2ccc2ccccc23)cc1
inactive: SK-MEL-2 melanoma 43.7% | EKVX NSCLC 67.7% | SN12C renal 72.9% | UO-31 renal 57.5% | TK-10 renal 70.2% | ACHN renal 57.2% | CAKI-1 renal 61.7% | A498 renal 70% | CCRF-CEM leukemia 37.8% | MOLT-4 leukemia 40.5%

Cc1ccccc1/C=C/C(=O)c1cccc(OCCCCOc2cccc(C(=O)/C=C/c3ccccc3C)c2)c1
inactive: SK-MEL-2 melanoma 103% | EKVX NSCLC 94.6% | SN12C renal 90.7% | UO-31 renal 80.7% | TK-10 renal 101% | ACHN renal 101% | CAKI-1 renal 86% | A498 renal 86% | CCRF-CEM leukemia 104% | MOLT-4 leukemia 94.5%

Cc1ccc(-c2nc(N3CCCNCC3)c3oc(-c4ccccc4)nc3n2)cc1
inactive: EKVX NSCLC 38.2% | A498 renal 93.4%
active: SK-MEL-2 melanoma -67.2% | SN12C renal -85.1% | UO-31 renal -99% | TK-10 renal -95.9% | ACHN renal -98.8% | CAKI-1 renal -71% | CCRF-CEM leukemia -71% | MOLT-4 leukemia -73.2%

O=C(/C=C/c1ccco1)Nc1ncc(Cc2cccc(C(F)(F)F)c2)s1
active: A498 renal -6.36%
inactive: SK-MEL-2 melanoma 23.4% | EKVX NSCLC 25% | SN12C renal 20.9% | UO-31 renal 11.8% | TK-10 renal 33.6% | ACHN renal 11.7% | CAKI-1 renal 20.5% | CCRF-CEM leukemia 14.5% | MOLT-4 leukemia 14%

CC(C)(Sc1cc(C(C)(C)C)c(OC(=O)CCCC(=O)O)c(C(C)(C)C)c1)Sc1cc(C(C)(C)C)c(OC(=O)CCCC(=O)O)c(C(C)(C)C)c1
inactive: SK-MEL-2 melanoma 55.2% | EKVX NSCLC 47.2% | SN12C renal 19.6% | UO-31 renal 37.9% | TK-10 renal 58.6% | ACHN renal 26.9% | CAKI-1 renal 52.8% | A498 renal 66.5% | CCRF-CEM leukemia 37.8% | MOLT-4 leukemia 26.6%

CCOC(=O)c1csc(NC(=O)COc2ccc(/C=C3\Oc4ccccc4C3=O)cc2)n1
active: UO-31 renal -14%
inactive: SK-MEL-2 melanoma 94.8% | EKVX NSCLC 74% | SN12C renal 91% | TK-10 renal 119% | ACHN renal 108% | CAKI-1 renal 91.2% | A498 renal 119% | CCRF-CEM leukemia 23.5% | MOLT-4 leukemia 42.2%

CCOC(=O)n1ccn(C)c1=S
inactive: SK-MEL-2 melanoma 97.8% | EKVX NSCLC 100% | SN12C renal 105% | UO-31 renal 80.7% | TK-10 renal 98.6% | ACHN renal 99.3% | CAKI-1 renal 95.4% | A498 renal 115% | CCRF-CEM leukemia 98% | MOLT-4 leukemia 103%

Cc1c(O)cc(-c2cnc(Nc3ccccc3)s2)c(O)c1C
inactive: SK-MEL-2 melanoma 99.4% | EKVX NSCLC 87.9% | SN12C renal 94% | UO-31 renal 86.9% | TK-10 renal 134% | ACHN renal 91.6% | CAKI-1 renal 86.9% | A498 renal 75.1% | CCRF-CEM leukemia 78.5% | MOLT-4 leukemia 62.8%

Nc1ncnc2c1C(c1ccccc1)c1ccc3ccccc3c1O2 (stereo not given)
inactive: SK-MEL-2 melanoma 91.1% | EKVX NSCLC 90.6% | SN12C renal 73.6% | UO-31 renal 56.5% | TK-10 renal 96% | ACHN renal 80.9% | CAKI-1 renal 81.1% | A498 renal 94.7% | CCRF-CEM leukemia 91.6% | MOLT-4 leukemia 68.4%

CC/C(=C(/c1ccc(Cl)cc1)c1ccc(OCCN2CCCCC2)cc1)c1ccc(OC)cc1
inactive: SK-MEL-2 melanoma 90.6% | EKVX NSCLC 58.5% | SN12C renal 74.8% | UO-31 renal 66.2% | TK-10 renal 80.7% | ACHN renal 81.2% | CAKI-1 renal 72.3% | A498 renal 118% | CCRF-CEM leukemia 28.8% | MOLT-4 leukemia 25.8%

O=C1c2c(c3c4ccccc4[nH]c3c3ccc4ccccc4c23)C(=O)N1CCN1CCOCC1
inactive: SK-MEL-2 melanoma 69.9% | EKVX NSCLC 61.8% | SN12C renal 30.2% | UO-31 renal 27.6% | TK-10 renal 71.2% | ACHN renal 15.3% | CAKI-1 renal 32.8% | A498 renal 61.4% | CCRF-CEM leukemia 10.9%
active: MOLT-4 leukemia 6.38%

CC(=O)Oc1ccc(N2C(=O)C(Cl)=C(Nc3cccc(C(F)(F)F)c3)C2=O)cc1
inactive: SK-MEL-2 melanoma 88% | EKVX NSCLC 103% | SN12C renal 93% | UO-31 renal 84.2% | TK-10 renal 94.9% | ACHN renal 95% | CAKI-1 renal 92% | A498 renal 92% | CCRF-CEM leukemia 77.4% | MOLT-4 leukemia 85.9%

Cc1cccc(/C=C/c2c(C(=O)/C=C/c3ccccc3)c(C)nc3ccccc23)c1
active: SK-MEL-2 melanoma -60.8% | EKVX NSCLC 0.995% | SN12C renal -44.3% | UO-31 renal -94.2% | TK-10 renal -6.55% | ACHN renal -23% | CAKI-1 renal -36.2% | A498 renal -38.2% | CCRF-CEM leukemia 6.17% | MOLT-4 leukemia 5.83%
